{"source": "PubChem BioAssay (NCATS)", "note": "Inconclusive results are not listed. Values without a mark were called inactive. Active and inactive are the calls of the source. Calls follow the shape of the dose curve; as a rule, active = well fitted cell-killing curve with a large enough effect; inconclusive = small, poorly fitted or top-dose-only effect, or effect the other way; inactive = flat fitted curve, though single readings scatter. % is scaled to controls: 0 for no effect and ±100 for the full control effect; potency is read from the fitted curve at half-maximal effect.", "data": [{"system": "CAOV3", "test": "Primary qHTS to identify gynecologic anti-cancer compounds using libraries of approved drugs and bioactive compounds (AID 1345084); also: nearly all actives have a fitted effect of over 55% in size", "conditions": "Gynecologic cancer cell panel viability, ATPlite luminescence, 48 h; series mostly up to 57.5 µM; activity change, negative = cytotoxicity: at the top concentration", "text": "National Center for Advancing Translational Sciences [NCATS] Assay Overview: Chemotherapeutic drug responses vary from cancer to cancer and from patient to patient. These variations could be caused by a number of factors including patient genomic background, tumor mutations, tumor heterogeneity, and aspects of drug treatment. Chemotherapeutic drug resistance is also a common issue and can lead to ineffective treatment and patient death. Here we have profiled the cell killing effects of thousands of compounds to characterize the responses in three gynecological cancers, identify cancer-selective compounds, and understand the diversity of responses to these compounds from pan-cancer suppressors to single cell line selective compounds. In this assay, we screened a 7,914 compound drug library that included approved drug and bioactive compounds in six ovarian, three cervical, and […] placental cancer cell lines using the ATPlite assay for cell viability. […] The cervical cancer cell lines included HeLa, Ca Ski, and C-33 A. The placental cancer cell lines included JEG-3. HEK 293T cells were used as the control cell line to determine the selectivity index. ATPlite is a luminescence based assay reliant on the conversion of a luciferase substrate to light in the presence of ATP. As a cytotoxic compound will suppress growth and decrease the number of cells, the concentration of ATP will decrease, and less light signal will be detected in the well.\nAssay Protocol Summary: 1,000 cells in 4 uL of media were dispensed into white, solid bottom 1536-well plates using a Multidrop Combi (Thermo Scientific). The Assay plates were incubated for 16 hours at 37 C with 5% CO2 in assay plates, followed by the addition of 23 nL of DMSO or drug dissolved in DMSO. Each compound was assayed in five concentrations (0.092, 0.46, 2.3, 11.5, and 57.5 uM), using the automated Wako 1536 Pin Tool workstation and incubated at 37 C with 5% CO2 48 hours. 4 uL of ATPlite, the ATP monitoring reagent, was then added to the each well of the assay plates using the Multidrop Combi reagent dispenser followed by incubation for 15 minutes at room temperature. The resulting luminescence was measured using the ViewLux plate reader.", "units": {"activity change, negative = cytotoxicity": "%"}, "values": [{"smiles": "C[C@H]1[C@H](NC(=O)/C(=N/OC(C)(C)C(=O)O)c2csc(N)n2)C(=O)N1S(=O)(=O)O", "note": "(stereo in doubt)", "activity change, negative = cytotoxicity": 6.76}, {"smiles": "C[C@]12CC[C@H]3[C@@H](CCC4=CC(=O)CC[C@@]43C)[C@@H]1CC[C@@H]2C(=O)CO", "activity change, negative = cytotoxicity": -1.39}, {"smiles": "Cc1c(C)n(CCN(C)C)c2ccc(C(=O)OCCN(C)C)cc12", "activity change, negative = cytotoxicity": -17.1}, {"smiles": "CCCCC(=O)O[C@]1(C(=O)CO)CC[C@H]2[C@@H]3CCC4=CC(=O)CC[C@]4(C)[C@H]3[C@@H](O)C[C@@]21C", "activity change, negative = cytotoxicity": -27.2}, {"smiles": "C=C(CC)C(=O)c1ccc(OCC(=O)O)c(Cl)c1Cl", "activity change, negative = cytotoxicity": -7.2}, {"smiles": "CC(=O)Oc1ccc(C(c2ccc(OC(C)=O)cc2)c2ccccn2)cc1", "activity change, negative = cytotoxicity": -2.19}, {"smiles": "O=C(O)CCCCC(=O)O", "activity change, negative = cytotoxicity": 11}, {"smiles": "O=S1(=O)c2cccc3cccc(c23)N1CCCN1CCN(c2ccc(F)cc2)CC1", "activity change, negative = cytotoxicity": -10.6}, {"smiles": "O=c1ccc2ccccc2o1", "activity change, negative = cytotoxicity": -16.5}, {"smiles": "CN1CCC[C@@H]1c1cccnc1", "activity change, negative = cytotoxicity": -1.21}, {"smiles": "CC(=O)CC(c1ccc([N+](=O)[O-])cc1)c1c(O)c2ccccc2oc1=O", "note": "(stereo not given)", "activity change, negative = cytotoxicity": 0.179}, {"smiles": "CC(C)(CO)[C@@H](O)C(=O)NCCCO", "activity change, negative = cytotoxicity": 8.13}, {"smiles": "Cc1c(C(N)=O)cc([N+](=O)[O-])cc1[N+](=O)[O-]", "activity change, negative = cytotoxicity": -3.42}, {"smiles": "O=C(Nc1ccc(Cl)c(Cl)c1)C1CC1", "activity change, negative = cytotoxicity": -2.78}, {"smiles": "COc1cc(C(=S)N2CCOCC2)cc(OC)c1OC", "activity change, negative = cytotoxicity": -0.0419}, {"smiles": "O=C1[C@H]2CCCC[C@H]2C(=O)N1CCCCN1CCN(c2nsc3ccccc23)CC1", "activity change, negative = cytotoxicity": 7.92}, {"smiles": "COC(=O)[C@@H]1CC2=CC(=O)CC[C@]2(C)[C@@]23O[C@@H]2C[C@@]2(C)[C@@H](CC[C@@]24CCC(=O)O4)[C@H]13", "activity change, negative = cytotoxicity": 5.14}, {"smiles": "O=c1[nH]c(=O)n([C@H]2C[C@H](O)[C@@H](CO)O2)cc1C(F)(F)F", "activity change, negative = cytotoxicity": -8.48}, {"smiles": "CC[C@@H](CO)NCCN[C@@H](CC)CO", "activity change, negative = cytotoxicity": -7.89}, {"smiles": "CCCC(=O)O[C@]1(C(=O)CO)CC[C@H]2[C@@H]3CCC4=CC(=O)CC[C@]4(C)[C@H]3[C@@H](O)C[C@@]21C", "Potency": "3.55 µM (active)"}, {"smiles": "CCN(CC)CCNC(=O)COc1ccc(Cl)cc1", "activity change, negative = cytotoxicity": 22.1}, {"smiles": "CN(C)CC/C=C1/c2ccccc2COc2ccc(CC(=O)O)cc21", "activity change, negative = cytotoxicity": -2.41}, {"smiles": "O=C(OCC(O)CO)c1ccccc1Nc1ccnc2cc(Cl)ccc12", "note": "(stereo not given)", "activity change, negative = cytotoxicity": -2.01}, {"smiles": "CC(=O)OCC(=O)[C@@]12N=C(C)O[C@@H]1C[C@H]1[C@@H]3CCC4=CC(=O)C=C[C@]4(C)[C@H]3[C@@H](O)C[C@@]12C", "activity change, negative = cytotoxicity": -0.496}, {"smiles": "CCCCCCc1ccc(O)cc1O", "activity change, negative = cytotoxicity": 10.3}, {"smiles": "COc1cc2c(cc1OC)C(C(C(=O)N(CCc1ccc(OC)c(OC)c1OC)CCc1ccc(OC)c(OC)c1OC)c1ccccc1)=NCC2", "note": "(stereo not given)", "activity change, negative = cytotoxicity": -0.673}, {"smiles": "CC(C)(C)NC(=O)[C@@H]1CN(Cc2cccnc2)CCN1C[C@@H](O)C[C@@H](Cc1ccccc1)C(=O)N[C@H]1c2ccccc2C[C@H]1O", "activity change, negative = cytotoxicity": -2.03}, {"smiles": "CC1=C(C(=O)OC(C)C)C(c2cccc([N+](=O)[O-])c2)C(C(=O)OC2CN(C(c3ccccc3)c3ccccc3)C2)=C(N)N1", "note": "(stereo not given)", "activity change, negative = cytotoxicity": 11.7}, {"smiles": "Cc1nc2n(c(=O)c1CCN1CCC(c3noc4cc(F)ccc34)CC1)CCC[C@H]2O", "Potency": "inactive"}, {"smiles": "CCC(C(=O)OCCN(CC)CC)c1ccccc1", "note": "(stereo not given)", "activity change, negative = cytotoxicity": -4.59}, {"smiles": "CN=C(NC#N)NCCSCc1csc(N=C(N)N)n1", "activity change, negative = cytotoxicity": 25.9}, {"smiles": "Cc1ccc(Nc2c(F)cccc2Cl)c(CC(=O)O)c1", "Potency": "inactive"}, {"smiles": "N[C@H](Cc1c[nH]c2ccccc12)C(=O)O", "activity change, negative = cytotoxicity": 1.5}, {"smiles": "C[C@H](CCC(=O)O)[C@H]1CC[C@H]2[C@@H]3C(=O)C[C@@H]4CC(=O)CC[C@]4(C)[C@H]3CC(=O)[C@]12C", "activity change, negative = cytotoxicity": -8.73}, {"smiles": "C#C[C@]1(O)CC[C@H]2[C@@H]3CCc4cc(OC5CCCC5)ccc4[C@H]3CC[C@@]21C", "activity change, negative = cytotoxicity": -43.3}, {"smiles": "O=C(O)CNC(=O)c1ccccc1", "activity change, negative = cytotoxicity": 25}, {"smiles": "OC[C@@H](O)[C@@H](O[C@@H]1O[C@H](CO)[C@H](O)[C@H](O)[C@H]1O)[C@H](O)[C@@H](O)CO", "activity change, negative = cytotoxicity": 6.68}, {"smiles": "CCCN1CCCC[C@H]1C(=O)Nc1c(C)cccc1C", "activity change, negative = cytotoxicity": 3.72}, {"smiles": "CC(O)(P(=O)(O)O)P(=O)(O)O", "activity change, negative = cytotoxicity": -0.797}, {"smiles": "COc1c2occc2c(OC)c2c(=O)cc(C)oc12", "activity change, negative = cytotoxicity": 6.77}]}]}
